Bioassay records: PubChem BioAssay, several laboratories
E coli growth-1: E. coli growth inhibition; Escherichia coli growth, OD600, 23 h; hits give low values; OD600 absorbance (no concentration beside the values); 330,000 tested, 0.21% active;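 active means OD600 absorbance below the run mean of sample wells minus 3.6 SD, in any replicate, cut at about 0.56 in these data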
E coli growth-2: counter-screen for AddAB inhibitors: E. coli growth inhibition. E. coli V3065 growth, OD600 absorbance, 18 h. 330,000 tested, 0.27% active. inhibition, % at 11.9 µM;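 active means inhibition above the campaign's mean inhibition across all tested compounds plus 3 SD, cut at about 9.9% in these data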;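 further: uninfected addAB+ strain grown without phage in ampicillin broth; 0% = DMSO wells and 100% = ciprofloxacin 0.95 µg/ml wells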
Tat transport: blocks Tat-dependent protein export in E. coli; E. coli MC4100 TorA-mCherry Tat export, fluorescence; inhibition, % at 10 µM; 340,000 tested, 0.036% active; AID 488895;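 active means mean replicate inhibition at least 50% and at least half of replicates individually reaching 50%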;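 further: exported cargo escapes ClpAP degradation while cytoplasmic cargo is degraded and loses fluorescence; 0% = median of neutral control wells and 100% = median of NaSCN control wells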
phage Ecoli inh: E. coli growth loss with phage present; growth absorbance; inhibition, % at 11.9 µM; 360,000 tested, 0.26% active; in the data active means inhibition above about 11%
AddAB inh: less growth of phage-infected E. coli with AddAB | E. coli expressing H. pylori AddAB, absorbance growth | inhibition, % at 11.9 µM | 330,000 tested, 0.29% active | AID 435030; in the data active means inhibition above about 12%;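 further: 0% = vehicle wells of infected cells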
Starred values were filed as active, the others as inactive; . = no result shown. Only some compounds are listed: those with a hit (about 0.5% of all), similar ones and a draw of the others.

SMILES | E coli growth-1 | E coli growth-2 | Tat transport | phage Ecoli inh | AddAB inh
Oc1cc(Cl)cc(Cl)c1Cl | 0.266* | -1.9 | -1.3 | -2.4 | 1.4
Cc1nn(CC(=O)NC2C(=O)N3C(C(=O)O)=C(CSc4nnnn4C)CSC23)cc1Br (configuration not stated) | 0.461* | 1.2 | -11.2 | 5.1 | 0.1
CCN1/C(=C/C=C/C=C/c2sc3ccccc3[n+]2CC)Sc2ccccc21 | . | 19.6* | . | . | 23.5*
OCC1(CO)COC(c2ccccc2)=N1 | 0.631 | -0.9 | 16.4 | 0.0 | 0.5
Cc1ccc(NC(=O)c2ccc(-n3cccn3)c([N+](=O)[O-])c2)cc1 | 0.662 | -0.1 | -2.2 | 2.0 | 5.3
CC(C)C(NC(=O)c1ccccc1)C(=O)N1CCc2ccccc21 (configuration not stated) | 0.761 | . | . | . | .
CCOc1ccc(Oc2c(C=NNC(=O)C3CC3)c(C)nn2-c2ccccc2)cc1 | 0.697 | . | . | . | .
O=C(Nc1cccs1)Nc1ccc(Br)cc1F | 0.485* | 3.8 | -5.1 | 10.7 | 5.3
Cc1ccc2nc(-c3ccccn3)c(Nc3ccccc3C)n2c1 | 0.502* | 1.4 | -28.4 | -2.2 | 0.8
CC1(C)OC2CC3C4CC(F)C5=CC(=O)CC[C@]5(C)C4C(O)C[C@]3(C)[C@]2(C(=O)CO)O1 (some centres not stated) | 0.71 | . | . | . | .
O=C(/C=C/c1ccccc1)NC(=S)NNC(=O)c1cccnc1 | 0.72 | -6.0 | 4.3 | -3.7 | -2.6
CC(C(=O)NC1C(=O)N2C(C(=O)O)=C(CSc3nnnn3C)CSC12)n1cc(Br)cn1 (configuration not stated) | 0.508* | -1.5 | -11.4 | 4.7 | -2.2
O=c1[nH]c(=O)n(C2CC(O)C(CO)O2)cc1F (configuration not stated) | 0.0625* | . | . | . | .
O=Cc1ccc2ccc3cccnc3c2n1 | 0.684 | 5.5 | -13.1 | 2.1 | 4.7
CC1(C)CC(=O)C=C(NCCN2CCN(C(=O)Nc3ccccc3)CC2)C1 | 0.642 | -1.9 | 52.3* | 1.6 | -0.7
COc1ccc(C2CC(=O)C=C(c3ccc(Cl)c(Cl)c3)C2)cc1 (configuration not stated) | 0.63 | . | . | . | .
CC(=O)c1ccc(NC(=S)Nc2ccc(Br)c(Cl)c2)cc1 | 0.505* | 1.4 | -13.3 | 8.5 | 0.8
COc1ccccc1NS(=O)(=O)c1cccc(C(=O)NN=Cc2ccc([N+](=O)[O-])o2)c1 | 0.626 | . | . | . | .
O=C(Nc1ccc(Cl)cc1)Nc1ccc2c(c1)N1CCN=C1S2 | 0.497* | 3.2 | 3.6 | 8.3 | 0.9
O=c1[nH]c2ccccc2n1CCCOc1ccccc1 | 0.701 | -1.8 | 28.9 | 0.3 | 1.1
Oc1ccc(Cl)c2cccnc12 | 0.294* | . | 1.2 | 0.8 | .
CCN1CCN(C(=O)NC(C(=O)NC2C(=O)N3C(C(=O)O)=C(CSc4nnnn4C)CSC23)c2ccc(O)cc2)C(=O)C1=O (configuration not stated) | 0.061* | . | . | . | .
O=C(Nc1nc(-c2cccs2)c(C(=O)C(F)(F)F)s1)c1ccccc1 | 0.693 | 3.3 | 16.2 | 3.3 | 6.8
Cc1cc(Nc2cccc(Cl)c2)nc(NCc2ccccc2)n1 | 0.463* | 0.7 | -1.5 | 4.0 | -0.2
CC1CN(C2CCCCC2)C(=O)C1CC(=O)NCc1ccccc1 (configuration not stated) | 0.681 | . | . | . | .
SMILES | E coli growth-1 | E coli growth-2 | Tat transport | phage Ecoli inh | AddAB inh
c1ccc2c(c1)[nH]c1ccccc12 | 0.698 | -0.8 | -2.6 | 0.5 | 2.5
COC(=O)NN=Cc1ccc([N+](=O)[O-])o1 | 0.0515* | . | . | . | .
CCN1C(=Cc2ccc3ccccc3[n+]2CC)Sc2cc(C)ccc21 | 0.36* | . | . | . | .
Cc1ccccc1OCC(=O)NN=C1SCC(=O)N1Cc1ccccc1 | 0.679 | . | . | . | .
Cc1ccc(S(=O)(=O)NN=Cc2ccc(C)o2)cc1 | 0.691 | . | . | . | .
Nc1ncc(N=Nc2cc(C(=O)O)ccc2Cl)s1 | 0.633 | 10.5* | -7.7 | 6.0 | 10.0
NC1=NCC(Cc2ccc(O)cc2)N1CCCCC1CCCCC1 (configuration not stated) | 0.45* | . | . | . | .
CC1OC(OCCC(=O)O)C(O)CC1O (configuration not stated) | 0.648 | . | . | . | .
Cc1cc([N+](=O)[O-])ccc1NC(=O)Nc1ccc(F)cc1F | 0.51* | 4.9 | 0.4 | 4.1 | 3.0
